The list is a sample of the results.
aSyn UTR act = Activators via SNCA 5'UTR binding, MLPCN; AID 1814; 300,000 compounds, 7.1% hits; activity score, % (tested at 7.5 µM), hits read low; alpha-synuclein 5'UTR reporter, activators screen; in the data active = activity score below about -60%
A number is an active result; – = inactive.

SMILES	aSyn UTR act
CC(C)CC1c2[nH]c3ccccc3c2CCN1C(=O)c1cnccn1 (stereo not given)	-94.5
CCOC(=O)CSc1nc2ccc(C)cc2cc1C#N	-172.0
COc1cccc(C(=O)Nc2cc3c(cc2Cl)OCCCO3)c1	-130
Cc1n[nH]c(=S)n1/N=C/c1ccc(OCc2ccc(Cl)cc2)cc1	-99
COc1ccc(N2CCN(C(=O)C3(C)CC3(Cl)Cl)CC2)cc1 (stereo not given)	-82
COc1ccc(-c2nnc(NC(=O)c3ccc4c(c3)OCCO4)o2)cc1	–
O=C(O)c1cc(S(=O)(=O)Nc2ccc3c(c2)OCCO3)c(Cl)cc1Cl	-82.1
CCNc1nc(C)c2cc(Br)c(=O)n(CC)c2n1	–
Cc1ccc(OCCOc2cccc(Br)c2)c([N+](=O)[O-])n1	-189.9
COCOc1ccc(-c2cc(=O)c3c(OCOC)cc(OCOC)cc3o2)cc1	-125
COC(=O)C(=Cc1ccccc1[N+](=O)[O-])C(=O)OC	-240
COC(=O)c1ccc(NC(=O)c2cccc(OC)c2)cc1	-255
C=CC[C@]12CC=CC(=O)[C@@]1(O)O[C@H](c1ccc(OC)c(OC)c1)[C@H]2C	-94.0
C/C(=N\NC(=S)NCc1ccccc1)c1ccccc1F	-70
COc1ccc(/C=C/C(=O)Nc2cc(=O)n(C)c(=O)n2C)cc1	-104
O=C(CSc1ccccn1)c1ccc2c(c1)OCO2	-149.1
CC(O)CNC(=O)C1CCN(Cc2ccc(OCc3ccccc3)cc2)CC1 (stereo not given)	-126.2
CC(C)(C)c1cc(NCCCn2ccnc2)n2ncc(-c3ccc(Cl)cc3)c2n1	-109
COc1cccc(-c2cc(=O)c3cc(NC(=O)c4ccccc4)ccc3[nH]2)c1	–
CC(/C=N/Nc1nnc(C)c(=O)[nH]1)=C\c1ccccc1	-97.3
S=C(c1ccc(-c2ccc(Cl)cc2)o1)N1CCCCC1	-149.9
O=C1Nc2cc(Cl)c(Cl)cc2N(O)N1c1ccc(Cl)cc1	-149
CCOC(=O)c1c(NC(=O)/C=C/c2ccc(C)o2)sc(C)c1C	-108
O/N=C/c1ccc(OCc2ccccc2F)c(Cl)c1	-92.0
COc1ccccc1-c1nnc2n1N=C(c1ccc(O)c(O)c1)CS2	–
SMILES	aSyn UTR act
Cc1nc2c3cnn(-c4ccc(C)c(C)c4)c3ncn2n1	-191.0
c1ccc2[nH]c(CSc3nc4ccccc4o3)nc2c1	-78
CC(=O)c1cccc(NC(=O)c2cc(=O)c3ccccc3o2)c1	-62
O=C(COc1ccc(Cl)cc1)Nc1ncccn1	-99
CS(=O)Cc1cc(Sc2ccccc2)nc(-c2cccnc2)n1 (stereo not given)	-66
O=C(Nc1ccc(NC(=O)C2CCCCC2)nc1)c1ccccn1	-108
CCOc1ccc(-c2ccc(SCC(=O)NC3CCCCC3)nn2)cc1	-69
O=C(c1ccc(COc2ccccc2Br)cc1)N1CCCCC1	-77
CCOC(=O)c1sc2nc3n(c(=O)c2c1C)CCCCC3	-214
Cc1[nH]nc(Nc2ccc(C(C)C)cc2)c1[N+](=O)[O-]	-151
CCN(CC)S(=O)(=O)c1cccc(C(=O)Nc2cccc(C)c2)c1	-124
Clc1ccccc1N1CCN(Cc2c[nH]c3ccccc23)CC1	–
CCOC(=O)c1c2c(n(C)c1COC)C(=O)C(=O)c1ccc(Br)cc1-2	–
O=[N+]([O-])c1ccc(Cl)c(/C=N/NC(=S)Nc2ccccc2)c1	-79
Cc1nc2ccc(NC(=O)N(C(C)C)C(C)C)cc2s1	-90.2
CCCS(=O)(=O)c1cnc(C2COc3ccccc3O2)nc1N (stereo not given)	–
Cc1nn(C)cc1/C=N/NC(=S)Nc1ccccc1	-137
COc1ccc2c(c1)C1=NN(/C(C)=C\C(C)=O)C(c3ccccc3)C1CC2 (stereo not given)	-141
Clc1ccccc1CONc1ncnc2nonc12	-91.1
CC(C)CN1C(=O)c2ccc(NC(=O)c3ccccc3F)cc2C1=O	-144
CC(/C=N/NC(=O)c1cnccn1)=C\c1ccco1	-117
Cc1cc(C)nc(NC(=O)c2cc(-c3ccc(C)s3)nc3ccccc23)c1	-62
Fc1cccc(NCc2cn3ccccc3n2)c1	-97
Cc1[nH]nc(Nc2ccccc2)c1[N+](=O)[O-]	-72
C=CCn1c(=NC(=O)c2ccco2)sc2cc(C(=O)OC)ccc21	-76.6
SMILES	aSyn UTR act
c1ccc(-n2cnc3cc(NCc4ccco4)ccc32)cc1	-161.1
CC1CCC(NC(=O)c2ccc(NS(=O)(=O)c3ccc4[nH]c(=O)[nH]c4c3)cc2)CC1 (stereo not given)	-124.4
COc1ccc(OC)c(N/C=C/C(=O)c2ccccc2)c1	–
CCN(CC)c1ccc(/C=N/N2CCOCC2)cc1	-152
O=C(COc1ccccc1)n1nc(-c2ccc(Cl)cc2)nc1NCc1ccco1	-132
Cc1ccc(/C=C/C(=O)Nc2ccccc2C(N)=O)cc1	-86
CN(C(=O)COc1ccccc1C(=O)NCCc1ccccc1)c1ccccc1	-98.1
COC(=O)c1sccc1NC(=O)c1ccc(Br)s1	-67
Cc1cccc(N/C=C/c2onc(C)c2[N+](=O)[O-])c1	-156.1
Cc1n[nH]c(=S)n1/N=C/c1ccc(OCc2ccc(Cl)cc2Cl)cc1	-82
Cc1cccc(NC(=S)NNC(=O)c2csc(C(C)C)c2)c1	-211.1
CCOc1ccc2nc(SCC(=O)c3ccccc3)sc2c1	-100
CCOC(=O)c1c(CNc2ccncc2)n(C)c2cc(Br)c(O)cc12	-61.8
Cc1ccc(C(=O)c2cc([N+](=O)[O-])ccc2N2CCOCC2)cc1	–
C=CCNc1ncnc2c1[nH]c1ccc(C)cc12	-184
COc1ccc(-c2cc(=O)c3ccccc3o2)cc1	-216
Cc1ccn2cc(C(=O)Nc3nnc(C)s3)nc2c1	-110.9
COc1ccccc1C1=NOC(CN2C(=O)c3ccccc3S2(=O)=O)C1 (stereo not given)	-127
O=C1c2ccccc2C(=O)N1CCN1CCc2ccccc21	-97
Nc1nc(CSC(=S)N2CCOCC2)nc(Nc2ccc(F)cc2)n1	-70
O=C(Nc1ccccc1)Nc1ccc2nnsc2c1	-145
CC(=O)N(/N=C1\Sc2ccccc2C1=O)c1ccccc1C	-170
O=C(Nc1ccccc1C(F)(F)F)c1cc2ccccc2o1	-209
O=C(Nc1ccccc1)c1ccn[nH]1	-191
COC(=O)C(C)N1C(=O)S/C(=C/c2cc(C)n(-c3ccccn3)c2C)C1=O (stereo not given)	-83.0
SMILES	aSyn UTR act
O=C(Nc1nccs1)c1ccc(-c2ccccc2Cl)o1	-286.5
CSCCC(=O)Nc1ccc(C(C)=O)cc1	-143
CCCN1Cc2cccc(C(=O)Nc3ccc(-c4nc5ccccc5[nH]4)cc3)c2C1=O	-61.6
O=C(CSCc1ccccc1)Nc1ccc(F)c(F)c1	-136.1
CN(CC(=O)Nc1cccc(F)c1)C(=O)CCCNC(=O)c1ccc(Cl)cc1	-91
COc1cc(C=O)ccc1OCC(=O)Nc1ccc2c(c1)OCO2	-89.9
O=C(Cc1cccs1)N/N=C/C=C/c1ccccc1[N+](=O)[O-]	-99
NC(=NCCc1ccccc1)NC(=O)c1cc(Cl)ccc1O	-108
O=C(COc1ccc(Oc2ccccc2)cc1)NCc1cn2ccccc2n1	–
COc1ccc(/C(C)=N/NC(=O)c2nc(C)cc(C)n2)cc1	-114
CC1Cc2ccccc2N1C(=O)COc1ccc2c(c1)OCO2 (stereo not given)	-90.7
O=C(Nc1ccccc1F)c1ccc(OCc2ccccc2)cc1	-141
N#Cc1nc(-c2ccccc2Cl)oc1N1CCCCC1	-68.9
COc1ccc(-c2cnnc(N/N=C/c3ccc(O)cc3)n2)cc1	-77
Cc1cccc(Nc2n[nH]c(C)c2[N+](=O)[O-])c1	-140
Cc1ccc(-n2ncc3c(SCC(=O)NNC(=O)c4ccco4)ncnc32)cc1	-106
O=C(COC(=O)c1ccccc1NCc1ccco1)Nc1ccc2c(c1)OCO2	-67
COc1ccc(-c2cc(-c3ccccc3O)[nH]n2)cc1OC	-154.4
Cc1cc(C)c(C(=O)/C=C/c2ccc(C(C)C)cc2)c(=O)[nH]1	-90.5
COc1ccc(C2=Nn3c(nnc3-c3ccccn3)SC2)cc1OC	–
COc1ccc2c(c1OC)C(=O)N(c1ccccn1)C2	-121.7

Screening results (PubChem BioAssay)
